# Activity calls are given as the source filed them.
# What was measured:
# [1] = A549 cell viability effects, profiling panel, calcein-AM fluorescence, 48 h, basal (AID 1162); conditions: higher = more signal
# [2] = adipocyte viability effects, profiling panel, cell-based, 3T3-L1 adipocytes, calcein-AM fluorescence, 48 h, basal (AID 1163); conditions: 3T3-L1 adipocytes viability, higher = more signal
# [3] = HepG2 cell viability effects, profiling panel, calcein-AM fluorescence, 48 h, basal (AID 1164); conditions: higher = more signal
# [4] = MM1S cell viability effects, profiling panel, calcein-AM fluorescence, 48 h, basal (AID 1165); conditions: higher = more signal;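 note: viability of MM1S multiple myeloma cells under basal unstimulated conditions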
# [5] = basal RPMI8226 viability, no added stimulus, profiling panel, cell-based, calcein-AM fluorescence, 48 h, PK04 Diversity Set (AID 1166); conditions: RPMI8226 myeloma viability, higher = more signal;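 note: cells grown under basal conditions without added stimulus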
# [6] = basal HepG2 mitochondrial membrane potential changes, profiling panel, cell-based, JC-1 fluorescence, 24 h, 100 nL compound (AID 1167); conditions: higher = more signal
# [7] = basal 3T3-L1 adipocyte mitochondrial potential changes, profiling panel, cell-based, JC-1 fluorescence, 3T3-L1 adipocytes, 24 h, 100 nL compound (AID 1168); conditions: JC-1 mitochondrial fluorescence, higher = more signal, called active from +8 up or from −8 down
# [8] = basal RPMI8226 mitochondrial membrane potential changes, profiling panel, cell-based, JC-1 fluorescence, 24 h, 100 nL compound (AID 1169); conditions: RPMI8226 myeloma, JC-1 mitochondrial potential fluorescence, higher = more signal
# [9] = basal MM1S mitochondrial membrane potential changes, profiling panel, cell-based, JC-1 fluorescence, 24 h, 100 nL compound (AID 1170); conditions: higher = more signal
# [10] = A549 lung cancer cell viability effects, profiling panel, resazurin fluorescence, 24 h, PK04 Diversity Set (AID 1171); conditions: higher = more signal, called active from +8 up or from −8 down
# Note: test concentration not given here.
smiles,measurement,setting,value
CCOC(=O)C[C@H]1[C@H](OC(=O)c2ccccc2-c2ccccc2)[C@@H](NC(=O)c2ccc3ccccc3c2)c2cc(OCCCO)ccc2N1C(=O)Cc1ccc(OC)cc1,z-score,[1],0.0867
same,z-score,[2],0.152
same,z-score,[3],0.278
same,z-score,[4],0.306
same,z-score,[5],-0.543
same,z-score,[6],-0.175
same,z-score,[7],0.367 (inactive)
same,z-score,[8],-0.49
same,z-score,[9],0.0571
same,z-score,[10],-0.439 (inactive)
COC(=O)C(CC#Cc1ccc2c(c1)[C@]1(C(=O)N2)[C@H](C(=O)NC[C@H](O)c2ccccc2)[C@H]2C(=O)O[C@H](c3ccccc3)[C@H](c3ccccc3)N2[C@@H]1c1ccccc1OCCO)C(=O)OC,z-score,[1],-0.101
same,z-score,[2],1.14
same,z-score,[3],-0.272
same,z-score,[4],-3.29
same,z-score,[5],-4.57
same,z-score,[6],-0.0353
same,z-score,[7],1.82 (inactive)
same,z-score,[8],-1.16
same,z-score,[9],-2.1
same,z-score,[10],0.422 (inactive)
C=CCC(OC(C)=O)[C@@H]1[C@@H](N(Cc2cccc3ccccc23)C(=O)Cc2ccc(OC)cc2)c2cc(OCCCO)ccc2N1C(=O)c1ccc2ccccc2c1 (stereo not given in full),z-score,[1],1.19
same,z-score,[2],2.02
same,z-score,[3],0.692
same,z-score,[4],0.357
same,z-score,[5],1.19
same,z-score,[6],2.55
same,z-score,[7],0.443 (inactive)
same,z-score,[8],0.066
same,z-score,[9],0.433
same,z-score,[10],0.445 (inactive)
CN1C(=O)C2C(C1=O)C1C=C(c3ccc(CO)cc3)C2C(C2CC2)N1C (stereo not given),z-score,[1],0.632
same,z-score,[2],1.29
same,z-score,[3],-0.799
same,z-score,[4],0.535
same,z-score,[5],-0.594
same,z-score,[6],0.399
same,z-score,[7],-0.768 (inactive)
same,z-score,[8],0.178
same,z-score,[9],-0.0509
same,z-score,[10],-0.694 (inactive)
CC(C)NC(=O)[C@@]1(C)c2ccccc2C(=O)N(Cc2ccccc2)[C@H]1c1ccc(CO)cc1,z-score,[1],0.389
same,z-score,[2],0.714
same,z-score,[3],1.41
same,z-score,[4],0.579
same,z-score,[5],0.38
same,z-score,[6],2.88
same,z-score,[7],1.49 (inactive)
same,z-score,[8],-0.197
same,z-score,[9],1.02
same,z-score,[10],-0.268 (inactive)
CC(C)C[C@@H]1NC(=O)[C@@H]2C[C@H](C(=O)NCCCCCCNC(=O)CS)[C@H](c3cccc(OCCO)c3)N2C1=O,z-score,[1],0.028
same,z-score,[2],-0.0252
same,z-score,[3],0.134
same,z-score,[4],-0.505
same,z-score,[5],-0.587
same,z-score,[6],-0.946
same,z-score,[7],-0.185 (inactive)
same,z-score,[8],-0.217
same,z-score,[9],-0.165
same,z-score,[10],0.457 (inactive)
CC(C)NC(=O)[C@@H]1c2ccccc2C(=O)N(Cc2ccc(OC(F)(F)F)cc2)[C@H]1c1ccc(CO)cc1,z-score,[1],0.531
same,z-score,[2],1.34
same,z-score,[3],-0.315
same,z-score,[4],1.09
same,z-score,[5],-1.85
same,z-score,[6],2.18
same,z-score,[7],-1.32 (inactive)
same,z-score,[8],0.24
same,z-score,[9],-0.498
same,z-score,[10],0.0746 (inactive)
COC(=O)[C@@]1(Cc2ccc(F)cc2)[C@H]2c3cc(C(=O)N(C)C)n(CCc4ccc(O)c(O)c4)c3C[C@H]2CN1C(=O)c1ccccc1,z-score,[1],-0.681
same,z-score,[2],-1.17
same,z-score,[3],0.193
same,z-score,[4],0.287
same,z-score,[5],-0.238
same,z-score,[6],0.86
same,z-score,[7],0.243 (inactive)
same,z-score,[8],-0.672
same,z-score,[9],-1.95
same,z-score,[10],-0.238 (inactive)
O=C1NC(=O)C2C1C=CC(C(O)c1ccc([N+](=O)[O-])cc1)N2Nc1ccccn1 (stereo not given),z-score,[1],0.0411
same,z-score,[2],-0.379
same,z-score,[3],-0.357
same,z-score,[4],-0.492
same,z-score,[5],-1.07
same,z-score,[6],-0.969
same,z-score,[7],-0.713 (inactive)
same,z-score,[8],-0.284
same,z-score,[9],0.339
same,z-score,[10],-0.0648 (inactive)
C=CC[C@@]12N=C(c3ccc(OCCCO)cc3)O[C@@H]1c1ccccc1N(CCC)C2=O,z-score,[1],-0.604
same,z-score,[2],0.96
same,z-score,[3],-1.16
same,z-score,[4],-1.79
same,z-score,[5],-3.66
same,z-score,[6],1.07
same,z-score,[7],2.64 (inactive)
same,z-score,[8],-1.22
same,z-score,[9],-0.994
same,z-score,[10],0.0626 (inactive)
COc1cc(C(O)C2C=CC3C(=O)N(c4ccccc4)C(=O)C3N2Nc2ccccc2F)cc(OC)c1OC (stereo not given),z-score,[1],0.0221
same,z-score,[2],-0.603
same,z-score,[3],-0.162
same,z-score,[4],-1.76
same,z-score,[5],-1.63
same,z-score,[6],-1.15
same,z-score,[7],-1.01 (inactive)
same,z-score,[8],0.446
same,z-score,[9],0.142
same,z-score,[10],-0.28 (inactive)
C[C@]1(C(=O)O)c2ccccc2C(=O)N(Cc2cc(F)cc(C(F)(F)F)c2)[C@H]1c1ccc(CO)cc1,z-score,[1],0.653
same,z-score,[2],0.658
same,z-score,[3],-0.577
same,z-score,[4],0.471
same,z-score,[5],0.792
same,z-score,[6],-0.23
same,z-score,[7],0.235 (inactive)
same,z-score,[8],0.383
same,z-score,[9],-0.703
same,z-score,[10],1.27 (inactive)
COC(=O)[C@@]1(Cc2ccccc2)N=C(c2ccc(OCCCO)cc2)O[C@H]1c1ccccc1CN=[N+]=[N-],z-score,[1],-2.95
same,z-score,[2],-0.565
same,z-score,[3],-5.45
same,z-score,[4],-3.55
same,z-score,[5],-3.96
same,z-score,[6],-2.16
same,z-score,[7],1.22 (inactive)
same,z-score,[8],-1.13
same,z-score,[9],-2.9
same,z-score,[10],-5.77 (inactive)
CC(C)=CCCC(C)=CC(O)C1C=CC2C(=O)NC(=O)C2N1Nc1ccccn1 (stereo not given),z-score,[1],0.531
same,z-score,[2],-0.446
same,z-score,[3],1.29
same,z-score,[4],0.617
same,z-score,[5],0.586
same,z-score,[6],-0.23
same,z-score,[7],-0.503 (inactive)
same,z-score,[8],0.333
same,z-score,[9],0.0809
same,z-score,[10],-1.39 (inactive)
C#CCN1[C@@H](Cc2ccccc2)C(=O)O[C@H](Cc2ccccc2)[C@@H]1/C=C/C1CC1,z-score,[1],-0.589
same,z-score,[2],-0.488
same,z-score,[3],0.196
same,z-score,[4],-2
same,z-score,[5],-2.16
same,z-score,[6],2.46
same,z-score,[7],-0.693 (inactive)
same,z-score,[8],-0.812
same,z-score,[9],0.4
same,z-score,[10],3.08 (inactive)
